Bioassay records from PubChem.
Pf growth 96h – P. falciparum growth inhibition at 96 hour, primary screen for plastid delayed-death inhibitors; P. falciparum luciferase reporter growth, 96 h; Potency, µM (doses to about 28.7 µM), actives largely listed as inhibitors; hit rate 6.9% among 320,000
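Cell-based qHTS: luciferase-tagged P. falciparum in erythrocytes (2% hematocrit, 0.05% parasitemia final) incubated with compounds for 96 hours, 37 C, 5% CO2; luciferase detection reagent then added and luminescence measured.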
Pf growth 48h – P. falciparum growth inhibition at 48 hours (one generation); AID 504832; P. falciparum luciferase growth in erythrocytes, 48 h; hit rate 5.9% among 310,000; Potency, µM (highest dose often 28.7 µM), hits mostly inhibitors
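Erythrocytes infected with P. falciparum carrying an integrated firefly luciferase reporter (2% hematocrit, 0.1% parasitemia final) were exposed to compounds in RPMI 1640 with 0.5% Albumax at 37 C, 5% CO2. Growth inhibition was scored as reduced luminescence.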
LmPK inhibitor – inhibitors of Leishmania mexicana pyruvate kinase | hit rate 0.37% among 290,000 | Potency, µM (series often up to 57.5 µM), actives largely listed as inhibitors | purified LmPK, Kinase-Glo ATP luminescence, 1 h | Q27686
Target sequence (Q27686 whole entry, looked up): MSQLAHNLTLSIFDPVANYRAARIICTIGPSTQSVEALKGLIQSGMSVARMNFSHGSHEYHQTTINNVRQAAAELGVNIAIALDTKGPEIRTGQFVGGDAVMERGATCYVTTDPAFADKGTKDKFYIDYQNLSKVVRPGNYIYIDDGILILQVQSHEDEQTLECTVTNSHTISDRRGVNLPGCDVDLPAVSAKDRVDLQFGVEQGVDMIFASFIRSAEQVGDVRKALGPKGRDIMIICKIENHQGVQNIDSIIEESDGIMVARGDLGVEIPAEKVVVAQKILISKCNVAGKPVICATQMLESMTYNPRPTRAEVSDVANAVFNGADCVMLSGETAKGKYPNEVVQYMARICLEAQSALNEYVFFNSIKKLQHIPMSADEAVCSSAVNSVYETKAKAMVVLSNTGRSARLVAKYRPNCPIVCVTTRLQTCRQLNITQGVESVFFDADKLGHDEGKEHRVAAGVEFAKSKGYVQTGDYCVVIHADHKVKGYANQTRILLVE
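Screened at intermediate enzyme activity to detect both inhibitors and activators: LmPK at 0.1 nM, with a 0.5 nM enzyme column as activation reference. PEP 0.5 mM, ADP 0.1 mM; ATP detected by luminescence after 1 h.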
CHX counter – counter-screen for Shiga toxin inhibitors: cycloheximide protein synthesis inhibition | cell reporter, cycloheximide protein synthesis inhibition counterscreen | max response, % | hit rate 12% among 300,000 | AID 2314; in the data active = max response mostly above about 13%, no sharp cut-off; inactive = mostly below about 14%; also: read at 38.3 µM for the half of the compounds with a filed dose
Shiga inhibitor – blocks Shiga toxin action in Vero cells; Vero cells, Shiga toxin protein synthesis inhibition reporter; inhibition, % at 38.7 µM; hit rate 9.2% among 290,000; AID 2315; in the data active = inhibition mostly above about 28%, no sharp cut-off; inactive = mostly below about 43%
Each line names hits and unclear results; the compound was inactive in the other large screens. Sampled rows, rich in hits. Any-hit rate of the full collection: about 22%. Unless noted, calls follow the shape of the dose curve; as a rule, active = well fitted inhibition curve with a large enough effect; inconclusive = small, poorly fitted or top-dose-only effect, or another doubt; inactive = no such curve, though single readings can be large or run the other way.

C/C(=N\N1CCCCCC1)c1c(O)n(-c2ccc(C)cc2)c(=O)[nH]c1=O	Pf growth 96h 12µM, Pf growth 48h inconclusive, CHX counter 43, Shiga inhibitor active
Cc1ccc(C(=O)N2CCN(C(=O)c3ccco3)CC2)cc1NC(=O)c1ccco1	Pf growth 96h inconclusive
CCc1ccc(C(=O)NNc2cc(Cl)ccc2Cl)cc1	Pf growth 48h inconclusive
COc1ccccc1CNC(=O)C(C)n1nc(C)n2c(cc3occc32)c1=O (configuration not stated)	none
COc1ccc(/C=N/NC(=O)c2ccccc2O)cc1Cn1cc(Cl)cn1	CHX counter 16
COc1ccccc1CC(=O)N1CCN(S(=O)(=O)c2cccs2)CC1	Pf growth 96h 15µM
COC(=O)N/N=C/c1ccc(-c2cc(Cl)cc(Cl)c2)o1	Pf growth 96h inconclusive, Pf growth 48h inconclusive
Nc1c(Cl)ncnc1N/N=C/c1ccncc1	none
O=C1NC2=C(C(=O)CCC2)C(c2ccccc2Cl)N1 (configuration not stated)	Pf growth 96h 2.94µM
CCOc1ccc(N2C(=O)C3C(c4ccccc4F)NN(C(=O)c4ccc(C)cc4)C3C2=O)cc1 (configuration not stated)	none
CC(C)OCCCNc1ncnc2c1cnn2-c1ccccc1	Pf growth 96h inconclusive, Pf growth 48h inconclusive, Shiga inhibitor 55
S=C(Nc1ccccc1)N1CCC(Cc2ccccc2)CC1	Pf growth 96h inconclusive, Pf growth 48h inconclusive
CCOC(=O)c1cnc2cc3c(cn2c1=O)CCCC3	Pf growth 96h inconclusive, CHX counter 28, Shiga inhibitor 55
O=C(OCC(=O)c1ccc(Cl)s1)c1ccc(CO)cc1	none (no result: LmPK inhibitor, CHX counter, Shiga inhibitor)
COc1ccc(OCC(O)CNS(=O)(=O)c2cccc(Cl)c2)cc1 (configuration not stated)	Pf growth 96h inconclusive
Cc1cccc(C)c1NC1=NCCCCC1	none
COc1ccc(C(=O)CC(=O)c2ccccc2O)cc1OC	Pf growth 48h inconclusive, CHX counter 34.2, Shiga inhibitor 78.8
O=C1/C(=C/c2cccc([N+](=O)[O-])c2)CSc2ccc(Cl)cc21	none
COc1ccccc1Oc1nc2c(c(=O)n(Cc3ccccc3F)c(=O)n2C)n1C	Pf growth 96h 14.7µM
CCCOC(=O)c1ccc(-[n+]2c(-c3ccccc3)cc(-c3ccccc3)cc2-c2ccccc2)cc1	Pf growth 96h 1.31µM, Pf growth 48h 2.33µM (no result: LmPK inhibitor, CHX counter, Shiga inhibitor)
CC(C)(C)c1nc(NC(=O)Nc2ccccc2)sc1Br	Pf growth 96h inconclusive, Pf growth 48h inconclusive, CHX counter 46, Shiga inhibitor 71
CS(=O)(=O)N(CC(=O)NC1CC2CCC1C2)c1ccc(Oc2ccccc2)cc1 (configuration not stated)	Pf growth 96h inconclusive, Pf growth 48h inconclusive, CHX counter 15.1
COc1ccc(-c2cc(-c3nnc(-c4ccncc4)o3)c3ccccc3n2)cc1	Pf growth 96h 9.3µM, Pf growth 48h inconclusive
O=C(CSc1nnc(-c2ccccn2)o1)Nc1ccccc1	Pf growth 96h inconclusive, Shiga inhibitor 64.9
CC(=O)N1CCc2cc(S(=O)(=O)CCC(=O)N(C)c3cc(C)ccc3C)ccc21	Pf growth 96h inconclusive
CCCn1c(NC(=O)C2CCN(C(=O)c3ccccc3C)CC2)nc2ccccc21	Pf growth 96h inconclusive, Pf growth 48h 12µM (no result: LmPK inhibitor, CHX counter, Shiga inhibitor)
Cc1cccc(C(=O)Nc2cccc(OC(=O)c3cccc(C)c3)c2)c1	CHX counter 34
O=C(c1cc(-c2ccc(F)cc2)on1)N1CCCc2ccccc21	Pf growth 96h inconclusive, CHX counter 46, Shiga inhibitor 64
Cc1cccc(C(=O)NC(Oc2ccccc2)C(Cl)(Cl)Cl)c1 (configuration not stated)	Pf growth 96h 7.4µM, Pf growth 48h inconclusive
CC(=O)c1cc(F)c(N2CCN(C(=O)C(C)(C)C)CC2)cc1C	Pf growth 96h inconclusive (no result: Pf growth 48h)
CN1CCN(/N=C/c2ccc(N(c3ccccc3)c3ccccc3)cc2)CC1	Pf growth 96h inconclusive, Pf growth 48h inconclusive
COc1ccccc1NC(=O)CN1CCN(C(=O)c2ccco2)CC1	Pf growth 48h 2.08µM
COc1ccc(C(C)=O)cc1CSc1nnc(Nc2ccccc2)s1	Pf growth 96h 6.6µM, Pf growth 48h inconclusive
COc1ccc(C(=O)NNC(=O)CSc2ccccc2)cc1	none
COCCNC(=O)C(c1cccnc1)N(Cc1ccccc1)C(=O)Cn1nnc2ccccc21 (configuration not stated)	CHX counter 29.1, Shiga inhibitor 93.9
O=C(Nc1ccc(N2CCOCC2)cc1)C1CCCCC1	Shiga inhibitor 85.2
Cc1cc(C)n(-c2ccc(NC(=O)C3CCCCN3C(=O)c3ccoc3C)cc2)n1 (configuration not stated)	none
Cc1cc(C)c2c(N)c(C(=O)NN3CC(=O)N(c4ccccc4)CC3=O)sc2n1	none
